# Results: PubChem BioAssay AID624483 (NMMLSC, 2012)
# Hit rate of the full screen: of about 360,000 compounds, about 11,000 (3.1%) were called active. Not shown: some 2% with an inconclusive outcome. Rule as the data show it: active = fluorescence intensity above about 16000; inconclusive = no clear call, values can overlap the other calls; inactive = below that. For the sample, actives were picked, then their nearest neighbours and some compounds at random.
# Test: counter-screen for toxin protease inhibitors: compound fluorescence, primary screen, artefact control for toxin protease inhibitor project, biochemical, multiplex microsphere, HTS (AID 624483)
# Settings: compound autofluorescence counterscreen, microsphere flow cytometry; active compounds read high
row,Structure (SMILES),fluorescence intensity
1,COCCNCCOCCOc1cccc(OC)c1,2470 (inactive)
2,CCOCCCNS(=O)(=O)Cc1ccccc1,18800 (active)
3,Cc1ccc(CN(Cc2cccnc2)C(=S)Nc2cc(Cl)ccc2C)cc1,4690 (inactive)
4,O=C(CC1CCCCC1)NCc1ccccc1,3670 (inactive)
5,CCN(CC)CCN(C)C(c1ccnc2ccccc12)c1nnnn1-c1ccc2c(c1)OCCO2 (configuration not stated),4670 (inactive)
6,O=C(CSc1nnc(-c2ccncc2)n1C1CCCCC1)Nc1ccccc1,20700 (active)
7,COc1ccc(OC)c(C(=O)c2coc3ccc(OC)cc23)c1,2950 (inactive)
8,CC(C)NC(=O)NNc1c(Cl)cncc1Cl,3840 (inactive)
9,O=C(Nc1cc(Br)ccc1F)c1nc[nH]c1C(=O)NCc1ccccc1,4670 (inactive)
10,CCOC(=O)C1=CCC2C(=O)N(Cc3ccccc3)C(=O)C12 (configuration not stated),4910 (inactive)
11,Cc1ccnc2nc(C(=O)Nc3nnc(-c4ccccc4)o3)nn12,4840 (inactive)
12,COC(=O)c1ccc2c(=O)n(CCN3CCOCC3)c(SCC(=O)Nc3cccc(OC)c3)nc2c1,5360 (inactive)
13,CC1(Cc2ccccc2C#N)C(=O)Nc2ccc(-c3ccc4[nH]ccc4c3)cc21 (configuration not stated),3220 (inactive)
14,COc1ccc(CN2CC(C(=O)NC3CCCCC3)CC2=O)cc1 (configuration not stated),4380 (inactive)
15,O=C(Nc1ccc2c(c1)CCC2)c1ccc(Br)s1,4300 (inactive)
16,CCOC(=O)CN1C(=O)C(=O)c2cc(C)ccc21,3160 (inactive)
17,CCOC(=O)N1CCN(C(c2ccnc3ccccc23)c2nnnn2-c2c(C)cccc2C)CC1 (configuration not stated),5760 (inactive)
18,CCn1c(=N)c(S(=O)(=O)c2ccc(F)cc2)cc2c(=O)n3ccccc3nc21,2990 (inactive)
19,NC(=O)CSc1c[nH]c2ccccc12,20300 (active)
20,CN1CC(c2ccccc2)C2(COc3ccccc3C2=O)C12C(=O)Nc1ccccc12 (configuration not stated),16700 (active)
21,COc1cccc(NC(=O)CN(C)C(=O)Cc2ccc(Cl)cc2Cl)c1,3890 (inactive)
22,COc1cccc(C(O)c2ncc(-c3ccc4ccccc4c3)[nH]2)c1 (configuration not stated),4120 (inactive)
23,CCc1nc2ccc(C(=O)N(C)Cc3ccco3)cn2c1N(C)C(=O)Cc1ccccc1,3670 (inactive)

row,Structure (SMILES),fluorescence intensity
1,COc1cccc(-c2cnc3c(NC(C)=O)cc(-c4cc(F)ccc4OC)cn23)c1,2980 (inactive)
2,COc1ccc2c(CC(=O)NNC(=O)c3ccccc3F)coc2c1,2950 (inactive)
3,CN(C)S(=O)(=O)N1CCN(c2ccc([N+](=O)[O-])cc2)CC1,4070 (inactive)
4,Cc1ccc(-c2ccnc3nc(Sc4ncc(C(F)(F)F)cc4Cl)nn23)cc1,23100 (active)
5,O=C(NCC(c1cccs1)N1CCOCC1)c1cc(-c2ccccn2)nc2ccccc12 (configuration not stated),4740 (inactive)
6,Cc1ccc(C(NC(=O)C2CCN(CCOc3ccc(Cl)cc3Cl)CC2)c2ccccn2)cc1 (configuration not stated),3690 (inactive)
7,O=C(Nc1ccc(Cl)cc1)C1Cc2c(-c3ccc4c(c3)OCO4)ccnc2O1 (configuration not stated),3410 (inactive)
8,Cc1cc(NC(=O)CSc2ncc(C(F)(F)F)cc2Cl)no1,3110 (inactive)
9,COc1ccc2c(Cl)c(-c3nnco3)sc2c1,3460 (inactive)
10,CCOC(=O)c1ccc(NC(=O)CSc2nnc(COc3ccccc3OC)n2C)cc1,23600 (active)
11,COC(=O)c1ccc2nc(-c3cccc(Br)c3)c(Cc3ccc(OC)cc3C)n2c1,5220 (inactive)
12,CNc1cncc(-c2ccc(NS(C)(=O)=O)cc2)n1,3500 (inactive)
13,CCN(CC)C(=O)CSc1nc2ccccc2o1,2780 (inactive)
14,O=C(c1ccc2c(c1)OCO2)N1CCN(C(=O)c2ccco2)CC1,20500 (active)
15,OC(c1ccccc1)(c1ccccc1)C1CCN(CCCOc2ccccc2)CC1,6640 (inactive)
16,Cc1noc(C)c1C(=O)Nc1ccccn1,22800 (active)
17,O=C(CSCc1ccccc1)Nc1ccccc1,3440 (inactive)
18,O=C(O)C1CCCCC1C(=O)Nc1ccc(Cl)cc1 (configuration not stated),25300 (active)
19,CCOc1ccc(-c2cn(S(=O)(=O)c3cccc4nsnc34)nc2N)cc1,4610 (inactive)
20,CCOC(=O)N1CCC(O)(c2cc(C)c(C)cc2C)CC1,23000 (active)
21,COc1ccc(S(=O)(=O)NC(C)C(=O)N2CCCCCC2)cc1 (configuration not stated),3500 (inactive)
22,O=C1CCCc2c1[nH]c1ccc(Br)cc21,10300 (inactive)
23,OC[C@@H]1CN(Cc2ccncc2)C[C@H](n2cnc3c(N4CCN(c5ccccc5)CC4)ncnc32)O1,3810 (inactive)

row,Structure (SMILES),fluorescence intensity
1,COc1ccc(C(C)(O)c2nc(-c3ccc(C)c(C)c3)cs2)cc1 (configuration not stated),3400 (inactive)
2,CCOC(=O)[C@]12CCC=C1N(CCC1=CCCCC1)C(=O)[C@H](CC(=O)NCc1ccc(C)o1)C2,5770 (inactive)
3,O=S(=O)(NCCc1ccccc1)c1ccccc1,3470 (inactive)
4,CCN(CC(=O)Nc1ccc(OC)cc1)C(=O)c1ccc(Cl)c(S(=O)(=O)N2CCCC2)c1,3470 (inactive)
5,Clc1ccc(-c2cccc3nccn23)cc1,3770 (inactive)
6,O=C(Nc1cccc2ccccc12)c1[nH]c(-c2ccccc2)c2c1C(=O)N(C1CC1)C2=O,5310 (inactive)
7,COc1ccc(-n2c(SCC(=O)NCc3cccs3)nnc2-c2ccoc2C)cc1,3110 (inactive)
8,COC(=O)Cc1cc(=O)oc2c(C)c(O)ccc12,19200 (active)
9,CS(=O)(=O)N(CC(=O)Nc1ccc(Cl)c(Cl)c1)C1CCCCC1,21700 (active)
10,CSc1ccc(/C=N\NC(=O)COc2ccc(Cl)cc2Br)cc1,17700 (active)
11,COc1cccc(C(NC(C)=O)c2nc(-c3ccccc3OC)cs2)c1 (configuration not stated),3680 (inactive)
12,CCCNC(=O)C1(C)CCN(C(=O)c2ccccc2OC(F)(F)F)C1 (configuration not stated),3700 (inactive)
13,CCn1c(CNC(=O)c2ccc(OC)c(OC)c2)nnc1SCC(=O)Nc1ccccc1,11100 (inactive)
14,Cc1ccc(S(=O)(=O)C2(S(=O)(=O)c3ccc(C)cc3)CCCC2)cc1,6800 (inactive)
15,CCOC(=O)c1c(-c2ccccc2)oc2ccc(OCC(=O)NN)cc12,3330 (inactive)
16,CCOC(=O)c1cnc(SCC(=O)Nc2ccccc2C(=O)OC)nc1N,4740 (inactive)
17,CN(C)C(CNC(=O)CCCOc1ccccc1)c1ccco1 (configuration not stated),22900 (active)
18,O=C1Nc2ccccc2NC(c2ccc3c(c2)OCO3)=C1N(Cc1ccc(F)cc1)C(=O)c1ccco1,5250 (inactive)
19,CCCCOc1ccc(CSC(=N)N)cc1[N+](=O)[O-],2600 (inactive)
20,Nc1c(N(Cc2ccco2)C(=O)c2cccc(F)c2)c(=O)[nH]c(=O)n1Cc1ccccc1,6060 (inactive)
21,COC(=O)[C@@]1(Cc2ccc(OC)cc2)[C@H]2c3cc(C(=O)N4CCCC4)n(Cc4ccc(OC(F)(F)F)cc4)c3C[C@H]2CN1C(=O)c1ccccc1,5540 (inactive)
22,O=c1c2ccccc2nc(N/N=C/c2ccccc2)n1O,24900 (active)
23,CCC(=O)N1Cc2cc(C(=O)NCc3cccc(F)c3)nc(-c3cccc(C4=CCCC4)c3)c2[C@H]1CCO,5960 (inactive)

row,Structure (SMILES),fluorescence intensity
1,CC1(C(=O)NCc2ccco2)Cc2c(-c3ccc4c(c3)OCO4)ccnc2O1 (configuration not stated),4110 (inactive)
2,CCC(C)(C)c1ccc(Oc2ccc(NC(=O)COC(=O)C3=COCCO3)cc2)cc1,21300 (active)
3,CCN(CC(=O)Nc1c(F)cccc1F)C(=O)c1cnc(C)cn1,4920 (inactive)
4,COCCNC(=S)Nc1cc(S(=O)(=O)N2CCOCC2)ccc1N1CCCCC1,3390 (inactive)
5,CCOC(=O)[C@]12CCC=C1N(Cc1cccc3ccccc13)C(=O)[C@H](CC(=O)NCc1cccc(C(F)(F)F)c1)C2,4120 (inactive)
6,Cc1nn(-c2ccccc2)c2[nH]c(C(F)(F)F)cc(=O)c12,4600 (inactive)
7,C/C(=N/NC(=O)c1ccn(C)n1)c1ccncc1,4250 (inactive)
8,CCN(c1ccccc1)S(=O)(=O)c1ccc(NC(=O)C(C)(C)C)cc1,23900 (active)
9,CN(C)CCCOc1ccc(-c2ccc3nccn3c2)cn1,3380 (inactive)
10,Cc1ccc(C(=O)c2ccc(N3CCN(C)CC3)c([N+](=O)[O-])c2)cc1,2490 (inactive)
11,CCc1ccc2c(c1)NC(=O)C2(C)Cc1ccc(OC(F)(F)F)cc1 (configuration not stated),2900 (inactive)
12,COc1cccc(-c2nc3nc(C)cc(C)n3c2NC2CCCCC2)c1,7480 (inactive)
13,O=C(CSc1nccc(=O)[nH]1)Nc1ccc(N2CCOCC2)c(Cl)c1,3800 (inactive)
14,COc1cccc(NC(=O)N2CCCC2C(=O)NC2CCCCC2)c1 (configuration not stated),6160 (inactive)
15,O=C(c1cc2nc(-c3ccccc3)cc(-c3ccccc3)n2n1)N1CCC2(CC1)OCCO2,2800 (inactive)
16,O=C(c1cc2ccccc2s1)N1CCN(c2ccccn2)CC1,5840 (inactive)
17,Cc1c(C(C)CCCO)oc(=O)c2c1Oc1c(C)c(C(C)C[C@@H](C)O)oc(=O)c1C2 (some centres not stated),3640 (inactive)
18,O=C(CN1CCOCC1)N1CCCc2c1c(=O)oc1ccc(OCc3ccccc3)cc21,22500 (active)
19,CCCCn1c(SCC(=O)NCCc2ccc(OC)c(OC)c2)nc2c1c(=O)n(C)c(=O)n2C,22600 (active)
20,Cc1ccc(C(=O)Nc2ncccc2C)cc1S(=O)(=O)N1CCOCC1,5280 (inactive)
21,CCCCN(CC)C(=O)CN(C)S(=O)(=O)c1cccc2nsnc12,6470 (inactive)
22,CC(=O)Nc1ccccc1C(=O)C(=O)Nc1ccc(F)cc1,19600 (active)
23,Cc1sc2nc(CC(N)=O)[nH]c(=O)c2c1-c1ccccc1,2450 (inactive)
